Measured values reported in PubChem BioAssay (EPA / NIEHS).
Records with an inconclusive call do not appear. Active and inactive are the calls of the source. The calls were made as follows, unless noted: active = hit-call score of the fitted dose curve at least 0.9, where 1 is the maximum; inactive = score below 0.9.

Legend:
[1] = system: SRY-box transcription factor 2 (SOX2) Protein Expression, Deisenroth Lab, SOX2 (gene 6657); assay: CCTE_Deisenroth_DEVTOX-GLR_Endo_SOX2: CCTE's DevTox GLR-Endo Assay Evaluation of SRY-box transcription factor 2 (SOX2) Protein Expression, Deisenroth Lab (AID 2284412; active = hit-call score of the fitted dose curve at least 0.9, where 1 is the maximum)
Description: CCTE_Deisenroth_DEVTOX-GLR_Endo assay is a cell-based, multiplex-readout assay that uses RUES2-GLR, a human pluripotent cell line, with measurements taken at 48 hours after chemical dosing in a 384-well microplateCCTE_Deisenroth_DEVTOX-GLR_Endo_SOX2 is 1 of 4 assay components calculated from the CCTE_Deisenroth_DEVTOX-GLR_Endo assay and it measures the percentage of cells in an ectoderm state. Using a type of inducible fluorescent protein reporter, gain-of-signal activity can be used to understand changes in gene expression with fluorescent microscopy. The percentage SOX2+ cells are determined by calculating the number of SOX2+ cells divided by the cell count. To generalize the intended target to other relatable targets, this assay component is annotated to the transcription factor intended target family, where the subfamily is SRY-related HMG-box.Data from the assay component CCTE_Deisenroth_DEVTOX-GLR_Endo_SOX2 was analyzed as 1 assay endpoint. The endpoint is the percent SOX2+ cell population minus the 0.2% DMSO control in the CCTE_Deisenroth_DEVTOX-GLR_Endo assay. Furthermore, this assay endpoint can be referred to as a secondary readout, because this assay has produced multiple assay endpoints where this one serves as a measure of ectoderm differentiation.
(§1) All assay protocols are aligned to the DevTox GLR-Endo assay workflow. […]

[2] = system: SRY-box transcription factor 17 (SOX17) Protein Expression, Deisenroth Lab, SOX17 (gene 64321); assay: CCTE_Deisenroth_DEVTOX-GLR_Endo_SOX17: CCTE's DevTox GLR-Endo Assay Evaluation of SRY-box transcription factor 17 (SOX17) Protein Expression, Deisenroth Lab (AID 2284413)
Description: CCTE_Deisenroth_DEVTOX-GLR_Endo assay is a cell-based, multiplex-readout assay that uses RUES2-GLR, a human pluripotent cell line, with measurements taken at 48 hours after chemical dosing in a 384-well microplateCCTE_Deisenroth_DEVTOX-GLR_Endo_SOX17 is 1 of 4 assay components calculated from the CCTE_Deisenroth_DEVTOX-GLR_Endo assay and it measures the percentage of cells in an endoderm state. Using a type of inducible fluorescent protein reporter, gain-of-signal activity can be used to understand changes in gene expression with fluorescent microscopy. The percentage of SOX17+ cells are determined by calculating the number of SOX17+ cells divided by the cell count. To generalize the intended target to other relatable targets, this assay component is annotated to the transcription factor intended target family, where the subfamily is SRY-related HMG-box.Data from the assay component CCTE_Deisenroth_DEVTOX-GLR_Endo_SOX17 was analyzed as 1 assay endpoint. The endpoint is the percent change in SOX17+ cell population relative to the 0.2% DMSO control in the CCTE_Deisenroth_DEVTOX-GLR_Endo assay. This assay endpoint can be referred to as a primary readout since this assay has produced multiple assay endpoints where this one serves as a measure of endoderm differentiation.
as §1

[3] = system: Brachyury (BRA) Protein Expression, TBXT (gene 6862); assay: CCTE_Deisenroth_DEVTOX-GLR_Endo_BRA: CCTE's DevTox GLR-Endo Assay Evaluation of Brachyury (BRA) Protein Expression, Deisenroth Lab (AID 2284417)
In short: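 Endpoint is the fraction of BRA reporter-positive cells over total nuclei, corrected by subtracting the 0.2% DMSO value. Chemicals (1 nM - 200 uM, 10 points) were dosed twice during 48 h differentiation of RUES2-GLR cells, read by imaging.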

[4] = CCTE_Deisenroth_DEVTOX-GLR_Endo_CellCount: Viability Assessment in CCTE's DevTox GLR-Endo Assay, Deisenroth Lab (AID 2284420)
In short: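 Viability in differentiating RUES2-GLR cultures is scored by fluorescent nuclear counts after 48 h and two 24-hourly chemical treatments, as percent change from the 0.2% DMSO control.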

[5] = CCTE_Padilla_ZF_Score.General: CCTE's 144 Hour Post-fertilization zebrafish Assay Score for General Malformation, Padilla Lab (AID 2284411)
In short: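 Malformation, death and hatching were scored at 6 dpf by two blinded observers under a stereo microscope. Embryos were dosed singly from 6-8 hpf in sealed plates of 10% Hanks' at 26C and rinsed on 5 dpf; DMSO baseline.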

[6] = CCTE_Padilla_ZF_Score.Position: CCTE's 144 Hour Post-fertilization zebrafish Assay Score for Position, Padilla Lab (AID 2284409)
Description: (§2) CCTE_Padilla_ZF_Phenotype_Score is a whole embryo, multiplexed assay using zebrafish ova exposed for 144 hours post fertilization on a 96-well plate.CCTE_Padilla_ZF_Score.Position is one of one assay component(s) measured or calculated from the CCTE_Padilla_ZF_Phenotype_Score assay. It is designed to make measurements of zebrafish development as detected with brightfield microscopy of developing zebrafish embryos.Data from the assay component CCTE_Padilla_ZF_Score.Position was analyzed into 1 assay endpoints. This assay endpoint, CCTE_Padilla_ZF_Score.Position, was analyzed in the positive analysis fitting direction relative to DMSO as the negative control and baseline of activity. Using a type of viability reporter, gain-of-signal activity can be used to understand changes in developmentals as they relate to the whole embryo. To generalize the intended target to other relatable targets, this assay endpoint is annotated to the zebrafish development intended target family, where the subfamily is embryonic mobility.
(§3) Zebrafish husbandry: Wild type adult zebrafish (Danio rerio; undefined outbred stock obtained from Aquatic Research Organisms, Hampton, NH, 03842) were housed in an AAALAC-approved animal facility at 28C with a 14:10 h light: dark cycle (lights on at 08:30 h). Adult fish (2-3 females per male; density = 15-20 adults per tank) were kept in one of several 9-liter (L) flow-through colony tanks (Aquaneering Inc., San Diego, CA). All adults in a colony tank were placed in a 2 L (static) breeding tank (Aquatic Habitats, Apopka, FL) one hour prior to light onset. Typically, adults from two to three colony tanks were mated on the same day. Two hours after light onset the adults were returned to the colony tank. All embryos were gathered from each breeder tank, pooled, and placed in a 28C water bath for 2 h, followed by two washes with 0.06% bleach (v/v) in 10% Hanks' Balanced Salt Solution (13.7 mM NaCl 0.54 mM KCl, 25 uM Na2HPO4, 130 uM CaCl2 100 um MgSO4 and 420 um NaHCO3,), hereafter referred to as Hanks' solution, for 5 min in order to remove any residual bacteria or fungi. Immediately following washing, the embryos were examined, and healthy embryos were separated from dead or unfertilized eggs and moved into fresh Hanks'. Chemical exposures: Zebrafish embryos were exposed in 96-well plates. Between 6- and 8-hours post fertilization (hpf), healthy embryos (with chorions) were transferred, one embryo per well, into 96 well (0.5 mL) microtiter plates (Cell Culture-Treated, Flat-Bottom Microplate 96 well [Corning Costar, Kennebunk, ME; Cat 09-761-145]) filled with 200 uL of Hanks' solution. A random number generator was used to assign the order in which the rows of embryos were plated in 96 well plates each week. […]

[7] = CCTE_Padilla_ZF_Score.Living: CCTE's 144 Hour Post-fertilization zebrafish Assay Score for Viability, Padilla Lab (AID 2284410);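 also: larval death at 6 dpf judged by absent heartbeat or coagulation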
In short: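 Mortality at 6 dpf, judged as absent heartbeat or coagulation by two blinded observers, after sealed static exposure beginning at 6–8 hpf at 26C. Larvae were rinsed free of chemical at 5 dpf, and activity was fitted relative to DMSO.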

[8] = CCTE_Padilla_ZF_Score.Tail: CCTE's 144 Hour Post-fertilization zebrafish Assay Score for Tail Malformation, Padilla Lab (AID 2284414)
Description: as §2, with “plate.CCTE_Padilla_ZF_Score.Tail” for “plate.CCTE_Padilla_ZF_Score.Position”, “CCTE_Padilla_ZF_Score.Tail” for “CCTE_Padilla_ZF_Score.Position”, “CCTE_Padilla_ZF_Score.Tail,” for “CCTE_Padilla_ZF_Score.Position,”, “lower trunk morphogenesis.” for “embryonic mobility.”
as §3

[9] = CCTE_Padilla_ZF_Score.Blood_pooling: CCTE's 144 Hour Post-fertilization zebrafish Assay Score for Blood Pooling, Padilla Lab (AID 2284415)
Description: as §2, with “plate.CCTE_Padilla_ZF_Score.Blood_pooling” for “plate.CCTE_Padilla_ZF_Score.Position”, “CCTE_Padilla_ZF_Score.Blood_pooling” for “CCTE_Padilla_ZF_Score.Position”, “CCTE_Padilla_ZF_Score.Blood_pooling,” for “CCTE_Padilla_ZF_Score.Position,”, “swim bladder morphogenesis.” for “embryonic mobility.”
as §3

[10] = CCTE_Padilla_ZF_Score.Any: CCTE's 144 Hour Post-fertilization zebrafish Assay Score for Any Mortality or Malformation, Padilla Lab (AID 2284416)
In short: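 Wild-type zebrafish embryos with chorions, one per well in 10% Hanks' from 6–8 hpf, dosed in sealed plates at 26 C, 14:10 h light:dark; rinsed at 5 dpf; blinded scoring at 6 dpf for death or malformation, versus DMSO.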

Compound: NC(=O)c1ccc(N)nc1
- AC50 [1]: 71.1 µM (active)
- AC50 [2]: 21 µM (active)
- AC50 [3]: 68.7 µM (active)
- AC50 [4]: 30.6 µM (active)

Compound: O=C1C=CC(=O)c2ccccc21
- outcome [5]: inactive

Compound: CCOC(=O)C(SP(=S)(OC)OC)c1ccccc1 (configuration not stated)
- AC50 [5]: 8.89 µM (active)

Compound: CC(F)(F)CC(F)(F)F
- outcome [6]: inactive
- outcome [7]: inactive
- outcome [5]: inactive
- outcome [8]: inactive
- outcome [9]: inactive
- outcome [10]: inactive

Compound: Cc1ccccc1OP(=O)(Oc1ccccc1)Oc1ccccc1
- AC50 [5]: 2.78 µM (active)

Compound: CC(C=O)Cc1ccc2c(c1)OCO2 (configuration not stated)
- outcome [5]: inactive

Compound: Nc1c(Oc2ccccc2)cc(O)c2c1C(=O)c1ccccc1C2=O
- AC50 [5]: 14 µM (active)

Compound: OC(Cc1ccccc1Cl)(Cn1cncn1)C1(Cl)CC1 (configuration not stated)
- outcome [5]: inactive

Compound: COC(F)(C(F)(F)C(F)(F)F)C(F)(C(F)(F)F)C(F)(F)F (configuration not stated)
- outcome [6]: inactive
- outcome [7]: inactive
- outcome [5]: inactive
- outcome [8]: inactive
- outcome [9]: inactive
- outcome [10]: inactive

Compound: C=CCOC(F)(C(F)(F)F)C(F)(F)F
- outcome [6]: inactive
- outcome [7]: inactive
- outcome [5]: inactive
- outcome [8]: inactive
- outcome [9]: inactive
- outcome [10]: inactive

Compound: CCCCCCCCCCBr
- outcome [5]: inactive

Compound: Cc1ccc2nc3sc(=O)sc3nc2c1
- AC50 [5]: 0.563 µM (active)

Compound: CCN(CC)C(=O)C(Cl)=C(C)OP(=O)(OC)OC
- outcome [5]: inactive

Compound: Cc1cccc(OP(=O)(Oc2cccc(C)c2)Oc2cccc(C)c2)c1
- outcome [5]: inactive

Compound: Oc1c(Br)cc(Br)cc1Br
- AC50 [5]: 2.31 µM (active)

Compound: CCOP(=O)(OCC)SCCSCC
- outcome [5]: inactive

Compound: CCCCCCCCCCCCN(C)C
- outcome [5]: inactive

Compound: O=S(=O)(c1ccc(Cl)cc1)c1cc(Cl)c(Cl)cc1Cl
- AC50 [5]: 27.5 µM (active)

Compound: O=S(=O)(F)C(F)(F)C(F)(F)C(F)(F)C(F)(F)F
- outcome [6]: inactive
- outcome [7]: inactive
- outcome [5]: inactive
- outcome [8]: inactive
- outcome [9]: inactive
- outcome [10]: inactive
